KLK7 zymogen act – proKLK7 zymogen activators, primary screen, biochemical, fluorescence intensity | Kallikrein-7 (Homo sapiens), P49862 | purified proKLK7, EDANS-DABCYL substrate fluorescence; 100% is mature enzyme control, 0% vehicle | activation, % at 7 µM | 0.9% of 370,000 active | AID 652039, 2013;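 active = activation above the mean of all tested compounds plus 3 SD, computed per campaign excluding outliers beyond control limits, cut at about 13% in these data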
ADAM17 inh – ADAM17 inhibitors, primary screen, biochemical, QFRET | AID 720648, 2013 | inhibition, % at 6.95 µM | recombinant ADAM17, EDANS/DABCYL FRET peptide cleavage | Disintegrin and metalloproteinase domain-containing protein 17 (Homo sapiens), P78536 | 0.83% of 370,000 active;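 active = inhibition above the mean of compounds lying between control limits plus 3 SD, set per campaign, cut at about 8.5% in these data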;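 also: 0% = DMSO-only wells as the low control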
Target sequence (P78536 215-824 limits assumed): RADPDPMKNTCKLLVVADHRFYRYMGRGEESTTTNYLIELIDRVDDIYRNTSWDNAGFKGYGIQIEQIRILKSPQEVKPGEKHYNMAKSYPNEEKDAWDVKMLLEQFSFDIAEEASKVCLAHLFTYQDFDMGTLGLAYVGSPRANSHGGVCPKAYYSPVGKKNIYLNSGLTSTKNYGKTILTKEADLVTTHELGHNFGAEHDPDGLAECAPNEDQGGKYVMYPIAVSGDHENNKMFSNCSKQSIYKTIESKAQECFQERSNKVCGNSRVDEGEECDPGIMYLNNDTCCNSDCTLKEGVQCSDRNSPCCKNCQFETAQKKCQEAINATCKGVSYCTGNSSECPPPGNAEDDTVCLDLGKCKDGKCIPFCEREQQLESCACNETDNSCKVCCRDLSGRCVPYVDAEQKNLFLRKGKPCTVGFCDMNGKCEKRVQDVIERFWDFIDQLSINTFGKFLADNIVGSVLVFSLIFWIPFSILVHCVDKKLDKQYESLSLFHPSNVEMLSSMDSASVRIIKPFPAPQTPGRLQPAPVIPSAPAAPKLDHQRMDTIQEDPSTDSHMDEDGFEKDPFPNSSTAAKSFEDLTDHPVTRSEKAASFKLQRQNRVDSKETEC
PLC-gamma1 inh – PLC-gamma1 enzyme inhibitors, primary screen, biochemical, fluorescence, purified enzyme; 1-phosphatidylinositol 4,5-bisphosphate phosphodiesterase gamma-1 (Homo sapiens), P19174; fluorogenic substrate; inhibition, % at 12.2 µM; 0.84% of 370,000 active; in the data active = inhibition above about 9.5%
sPLA2-III inh – human group III sPLA2 inhibitors, primary screen, biochemical, QFRET, BODIPY PC-A2 liposome substrate. QFRET BODIPY PC-A2 liposome hydrolysis, fluorescence. inhibition, % at 12.2 µM. 0.56% of 370,000 active. AID 743126, 2013;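 active = inhibition above mean plus 3 SD of compounds lying within the high and low control bounds, cut at about 19% in these data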;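 also: 0% = median of test compound wells and 100% = no enzyme DMSO wells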
PLC-beta3 inh – human PLC-beta3 inhibitors, primary screen, biochemical, fluorescence; Purified PLC-beta3, fluorogenic substrate; AID 720704, 2013; 0.18% of 370,000 active; 1-phosphatidylinositol 4,5-bisphosphate phosphodiesterase beta-3 (Homo sapiens), Q01970; inhibition, % at 12.2 µM; in the data active = inhibition above about 11%;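 also: 0% = median of compound wells on plate and 100% = full blocker control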
ADAM10 inh – human ADAM10 inhibitors, primary screen, biochemical, QFRET, HTS; recombinant ADAM10, EDANS/DABCYL FRET peptide cleavage, 3 h; inhibition, % at 7 µM; 0.62% of 370,000 active; AID 720582, 2013; Disintegrin and metalloproteinase domain-containing protein 10 (Homo sapiens), O14672;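 active = inhibition above a per-campaign cutoff equal to the mean of compounds falling between control-based bounds plus 3 SD, cut at about 20% in these data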;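 also: 0% = DMSO wells while the 100% control is not disclosed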
proKLK7 act conf – proKLK7 zymogen activators, confirmation, biochemical, fluorescence intensity, triplicate; shares compounds with KLK7 zymogen act; purified proKLK7, EDANS-DABCYL substrate fluorescence; scaled: vehicle 0, mature enzyme 100; activation, % at 7 µM; 68% of 3,200 active;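 active = activation, as change over the incubation, above the mean of all tested compounds plus 3 SD, cut at about 13% in these data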
EDANS interfere – EDANS-DABCYL substrate optical interference, artefact control for kallikrein-7 zymogen activator project, biochemical, fluorescence intensity, high throughput | shares compounds with KLK7 zymogen act | no enzyme, 4 h; solvent 0%, active enzyme control 100% | activation, % at 7 µM | 80% of 3,200 active;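 active = activation above the all-compound mean plus 3 SD, ignoring values outside control-based bounds, cut at about 4.8% in these data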;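 also: value is the 4 h activation minus the activation read at time zero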
EDANS interf – EDANS fluorescence interference in dose response, no enzyme; shares compounds with KLK7 zymogen act; EDANS-DABCYL peptide fluorescence interference; EC50, µM; 20% of 250 active;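 active = compounds that raise the fluorescence signal in this interference counterscreen, with EC50 at or below 10 µM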;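 also: intact quenched peptide substrate alone read at 355 nm excitation and 520 nm emission; signal is fluorescence gain from T0 to T4 after four hours at room temperature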
* hit, by the source's call; i = inactive; · = no result given. Rows were chosen to be rich in hits. Some 3.4% of all compounds tested hit in one or more screens of this group.

SMILES | KLK7 zymogen act | ADAM17 inh | PLC-gamma1 inh | sPLA2-III inh | PLC-beta3 inh | ADAM10 inh | proKLK7 act conf | EDANS interfere | others
CN(C)C(=O)c1nnsc1Sc1ccc(Cl)cc1 | 0 | -4 | -1 | -4 | 1 | -4 | · | ·
COc1ccc(-c2cc(C(=O)N/N=C/c3cccnc3)c3cc(C)cc(C)c3n2)cc1 | 112* | -66 | -292 | -3 | -453 | -187 | -313 | -285
O=C(Cc1ccc(NC(=O)C2CCCN(C(=O)C3CCC3)C2)cc1)Nc1ccc(C(=O)N2CCOCC2)cc1 (stereo not drawn) | -1 | 0 | -2 | -9 | 2 | -4 | · | ·
Cc1[nH]c2ccccc2c1CC(=O)Nc1ccc(N(C)c2cccnc2)c(-c2cccc(Cl)c2)c1 | 0 | -3 | -18 | 1 | -28 | -10 | · | ·
CCCCc1ncc(CN2CCN(Cc3ccc(C)cc3)C(CCO)C2)[nH]1 (stereo not drawn) | 0 | 1 | 5 | 1 | -8 | 0 | · | ·
Nc1nc2ncccc2cc1C(=O)NC1CCCCC1 | 24* | -473 | -241 | -1 | -330 | i | 20* | 25*
Cc1ccc(-n2nc3c(=O)n(CCCC(=O)NCc4cccc(F)c4)nc(C)c3c2C)cc1 | 0 | -3 | 2 | -5 | -8 | 4 | · | ·
COCCN1CCCc2nc(-c3ccc(F)cc3)ccc21 | 5 | -91 | -213 | 5 | -260 | -336 | · | ·
CC(C)(N[C@@H](Cc1c[nH]c2ccccc12)C(=O)NCCc1c[nH]c2ccccc12)C(=O)NC1CCCCC1 | · | 3 | 1 | -99 | -4 | 6 | · | ·
COC(=O)CSc1ccccc1C(=O)OC | 55* | -30 | -9 | -2 | -7 | -101 | 84* | 83*
Cc1nn(-c2ccccc2)c(N2CCCC2)c1/C=N/NC(=O)c1ccccc1O | -2 | -5 | -43 | -9 | -49 | -18 | · | ·
C[C@H](CO)N1C[C@H](C)[C@H](CN(C)C(=O)C2CCCCC2)OCc2cnnn2CCCC1=O | -1 | -2 | 2 | 4 | 3 | 1 | · | ·
CCC(C)Sc1ccc([C@@H]2[C@@H]3C(=O)N(C)C(=O)[C@@H]3[C@]3(C(=O)OC)CCCCN23)cc1OC (stereo partly drawn) | 0 | 3 | -1 | -15 | -5 | 5 | · | ·
O=C(Cc1ccc([N+](=O)[O-])cc1)NCc1cccnc1 | 0 | -2 | -3 | 8 | -6 | -4 | · | ·
COc1ccc(-n2c(O)c(/C=N/NS(=O)(=O)c3cccc([N+](=O)[O-])c3)c3ccccc3c2=O)cc1OC | 24* | -14 | -39 | -6 | -46 | -67 | 77* | 67*
CCN(CC)S(=O)(=O)c1cccc(NC(=O)CNc2cccc(S(=O)(=O)N3CCCC3)c2)c1 | -1 | 7 | 0 | -26 | -5 | 11 | · | ·
CCOC(=O)N1CCN(C(=O)/C(=C/c2cccs2)NC(=O)c2ccc(OC)c(OC)c2)CC1 | 0 | 0 | -1 | 1 | -10 | -6 | · | ·
NC(=O)c1ncn2c(=O)n(CCCl)nnc12 | 0 | 2 | 0 | 18 | -1 | -16 | · | ·
CCc1cc2c(COC(=O)c3cc(S(=O)(=O)N4CCOCC4)ccc3F)cc(=O)oc2cc1O | 113* | -199 | -355 | -11 | i | i | 446* | 456*
CCc1ccccc1NC(=S)N(CCN1CCOCC1)Cc1ccccc1F | 0 | -1 | -1 | 0 | 0 | 3 | · | ·
CCOC(=O)N1CCC(NC(=O)c2ccc3c(c2)N(C)CCS3)CC1 | 51* | i | i | 0 | i | i | 66* | 73*
O=C(Nc1ccc(NC(=O)c2ccccc2O)cc1)Nc1ccc(F)cc1F | 31* | -29 | -3 | -4 | -9 | -73 | 16* | 10* | EDANS interf=9.7*
CCN(CC)CCN(C(=O)c1cc2c(ccc3ccccc32)oc1=O)c1nc2cc3c(cc2s1)OCCO3 | 46* | i | -434 | 3 | i | i | 61* | 65*
COC(=O)C1=C(C)N(Cc2ccc(C(F)(F)F)cc2)C(=NCC2CC2)NC1c1ccccc1 (stereo not drawn) | 0 | 0 | 3 | -9 | 2 | -2 | · | ·
O=C1CC(c2ccc(O)c(O)c2)Oc2c1ccc(O)c2O (stereo not drawn) | 16* | 1 | 5 | 7 | -7 | 6 | 8 | 7.7*
SMILES | KLK7 zymogen act | ADAM17 inh | PLC-gamma1 inh | sPLA2-III inh | PLC-beta3 inh | ADAM10 inh | proKLK7 act conf | EDANS interfere | others
CCCOC(=O)Oc1ccc2c(=O)c(Oc3cc(C)cc(C)c3)coc2c1 | 43* | -188 | i | -21 | i | i | 77* | 65* | EDANS interf=5*
O=C(COc1ccc(F)cc1Cl)Nc1cccc(S(=O)(=O)N2CCCCCC2)c1 | 0 | 3 | 3 | 1 | -4 | -5 | · | ·
CC1=C(C(=O)Nc2ccccn2)C(c2cn(C)nc2C)C2=C(CCCC2=O)N1 (stereo not drawn) | 15* | -244 | -271 | 2 | -327 | i | 19* | 21*
COc1ccccc1Oc1c(C)oc2c(CN(C)C)c(O)ccc2c1=O | 51* | i | i | 1 | i | i | 66* | 71*
CCOC(=O)C1(C)CCN1C(=O)COc1ccccc1 (stereo not drawn) | 0 | -5 | 0 | 7 | 2 | -8 | · | ·
Cc1nn2cc(-c3ccccc3)nc2[nH]c1=O | 49* | -242 | i | 0 | i | i | 74* | 80*
COc1ccc(-c2ccc(C#N)c(SCC(=O)NC3CC3)n2)cc1OC | 17* | -359 | i | 9 | i | i | 4 | 2
CC(C)OCCCNC(=O)c1cc(-c2cccs2)nc2ccccc12 | 15* | i | -458 | 3 | i | i | 13* | 13*
Cc1ccc(OCCCC(=O)NNC(=O)c2ccncc2)cc1 | 0 | -1 | 2 | 2 | -4 | -9 | · | ·
CCOCCC(=O)Nc1ccc2c(c1)c(=O)n(C)n2Cc1cccc(C(F)(F)F)c1 | 16* | -419 | -249 | 2 | -302 | i | 6 | 9.7*

High-throughput results: PubChem BioAssay, The Scripps Research Institute Molecular Screening Center
